Cruzain Triton: qHTS Assay for Promiscuous and Specific Inhibitors of Cruzain (with detergent) | Cruzipain (Trypanosoma cruzi), P25779 | purified cruzain, Z-FR-AMC fluorescence, 0.01% Triton | Potency, µM, most hits filed as inhibitors | 200,000 tested, 0.43% active | AID 1478, 2009; note: nearly all actives have a fitted effect of over 40% in size
Target sequence (P25779 123-467 limits assumed): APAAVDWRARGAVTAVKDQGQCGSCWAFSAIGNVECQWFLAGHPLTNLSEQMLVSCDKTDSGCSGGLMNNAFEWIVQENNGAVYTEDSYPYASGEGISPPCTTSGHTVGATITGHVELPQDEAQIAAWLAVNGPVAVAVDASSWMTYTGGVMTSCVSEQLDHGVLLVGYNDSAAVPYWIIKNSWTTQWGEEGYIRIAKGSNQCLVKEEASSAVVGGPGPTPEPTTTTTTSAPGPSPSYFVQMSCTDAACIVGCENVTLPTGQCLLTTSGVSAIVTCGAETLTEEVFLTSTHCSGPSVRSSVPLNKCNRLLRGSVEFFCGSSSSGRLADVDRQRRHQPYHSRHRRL
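Steps: dispense cruzain (1.5 nM final) in acetate buffer pH 5.5 with DTT and 0.01% Triton X-100; pin-transfer compounds; incubate 15 min RT; add Z-FR-AMC (2 uM final); read fluorescence every 30 s, using the 60 s intensity change.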
Cruzain noTriton: qHTS Assay for Promiscuous and Specific Inhibitors of Cruzain (without detergent). Cruzipain (Trypanosoma cruzi), P25779. purified cruzain, Z-FR-AMC fluorescence, no detergent. Potency, µM, actives largely listed as inhibitors. 200,000 tested, 2.3% active. AID 1476, 2009; note: nearly all actives have a fitted effect of over 40% in size
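Purified cruzain at 1.5 nM, pre-incubated 15 min with compound at room temperature in 100 mM sodium acetate pH 5.5, 5 mM DTT, 0.00005% Triton X-100. Reaction started with 2 uM Z-FR-AMC; AMC fluorescence increase over 60 s gives rate.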
Numbers stand for hits; i = inactive; ? = inconclusive. A selection: hits, their analogues and other compounds. The true share with any hit is near 2.6%. Calls come from the whole dose curve; as a rule, active = well fitted curve in the direction sought with a large enough effect; inconclusive = small, poorly fitted or top-dose-only effect, or another doubt; inactive = no such curve, though single readings can be large; an effect the other way counts as inactive or inconclusive.

SMILES	Cruzain Triton	Cruzain noTriton
COc1cccc(-c2nc(-c3ccc(NC(=O)c4cccnc4)cc3)no2)c1	i	i
COc1cc(NC(=S)NC(=O)c2ccc(F)cc2)ccc1NC(=O)c1ccco1	i	?
Cc1cc2n(n1)CCC(=O)N2Cc1ccc(C(=O)Nc2ccc(Br)c(C)c2)cc1	i	?
Cc1onc(-c2ccccc2Cl)c1C(=O)Nc1nc2c(s1)CCCC2	i	25µM
CC(=O)c1c(C)n([O-])c2ccc(C)cc2[n+]1=O	i	1.6µM
Cc1ccc(NC(=O)Cn2c(=O)n(CCCS(=O)(=O)C3CCCCC3)c(=O)c3ccccc32)cc1F	i	i
Cc1cccc(NC(=O)/C=C/c2ccc([N+](=O)[O-])s2)c1	i	?
Cc1ccc(S(=O)(=O)NCC(=O)OC2CCOC2=O)cc1 (configuration not stated)	i	i
COc1ccc(-c2nnc3sc(-c4ccccc4OC)nn23)cc1	i	?
Cc1cccc(NC(=O)/C(C#N)=C/c2cn(CC(=O)NCc3ccco3)c3ccccc23)c1	i	10µM
COc1cc2c(cc1NC(=O)CSc1nc3cc(Cl)ccc3s1)oc1ccccc12	i	7.94µM
Cc1ccc(NC(=O)c2ccc(OC(=O)COc3ccc(Cl)c(C)c3)cc2)cc1	i	15.8µM
Cc1cc(C(=O)COC(=O)CNC(=O)c2ccc(Cl)c(Cl)c2)c(C)n1Cc1ccco1	10µM	i
O=C(Nc1ncc(S(=O)(=O)c2ccc([N+](=O)[O-])cc2)s1)c1ccc2ccccc2c1	i	20µM
COc1cc(/C=N/NC(N)=O)ccc1OCC(=O)Nc1ccc(C)c(C)c1	i	i
CCN(c1ccccc1)C(CNS(=O)(=O)c1ccccc1)c1ccccc1 (configuration not stated)	i	i
Clc1ccc(CN2CCCN(Cc3ccc(Cl)cc3)C2c2cc3ccccc3c3ccccc23)cc1	i	i
N#C/C(=C\c1ccc(Oc2ccc(C(F)(F)F)cc2[N+](=O)[O-])cc1)c1nc2ccccc2[nH]1	i	?
COc1ccccc1-n1c(SCc2cc(=O)oc3cc(O)ccc23)nc2ccccc2c1=O	i	25µM
CSC[C@@H]1NC(=S)N(c2ccc(C)cc2)C1=O	i	13µM
NC(=S)NNC(=O)Nc1ccc(Cl)c(Cl)c1	3.16µM	2µM
CCOC(=O)c1ccc(NC(=O)Nc2c[nH]c(=O)[nH]c2=O)cc1	i	i
O=C(NC(=S)Nc1nc2c(s1)CSc1ccccc1-2)c1ccccc1	i	7.9µM
CN1C(=O)C(/C(N)=N/NC(=O)c2ccccc2)C2CC1(C)Oc1ccccc12 (configuration not stated)	i	i
O=C(NCCO)c1ccc(-c2nnc(Nc3ccc(OC(F)(F)Cl)cc3)c3ccccc23)cc1	i	?
SMILES	Cruzain Triton	Cruzain noTriton
Cc1ccc(CNc2nc(N)c([N+](=O)[O-])c(Nc3cccc(F)c3)n2)cc1	i	20µM
N#Cc1cccc(NC(=O)c2nc(-c3ccccc3)n(-c3ccccc3)n2)c1	i	i
O=C(CSc1nnc(-c2c[nH]c3ccccc23)o1)c1ccc(-c2ccccc2)cc1	i	5µM
O=C(NC(=S)Nc1ccccc1N1CCCC1)c1ccc([N+](=O)[O-])cc1	i	?
COCc1cc(C)nc(OCC(=O)N/N=C/c2cc(C)n(-c3c(C)cccc3C)c2C)c1C#N	i	i
Cc1ccc2oc3c(c(=O)c2c1)C1(C(=O)N(C)c2ccccc21)N(CCCO)C3=O (configuration not stated)	i	i
COc1ccc(Nc2nc(-c3cc4cccc(OC)c4oc3=O)cs2)cc1	i	?
CCc1nc(-c2cc(S(=O)(=O)N3CCN(c4ccc(F)cc4)CC3)ccc2OC)no1	i	?
Cc1cc(NC(=O)CSc2nc3cc(Cl)ccc3s2)no1	i	10µM
Cc1cccc(C(=O)NNC(=O)c2cc3cc4ccccc4nc3s2)c1	i	20µM
CC1CCc2sc(C(=O)Nc3nnc(SCc4ccc(F)cc4)s3)cc2C1 (configuration not stated)	i	10µM
C=CCn1c(C)cc(C(=O)COC(=O)C2CC(=O)N(Cc3ccccc3)C2)c1C (configuration not stated)	i	i
CCc1ccc(-n2c(CCC(=O)O)ccc2-c2ccc(F)cc2)cc1	i	i
CC(=O)c1sc2nc(-c3cccs3)ccc2c1N	i	i
OB(O)c1ccc(B(O)O)cc1	i	i
N#Cc1ccc(Cl)cc1NC(=O)COC(=O)[C@H](CCC(N)=O)NC(=O)c1ccc(F)cc1	20µM	20µM
CO[C@@H]1C[C@H](O[C@H]2[C@@H](C)[C@H](O[C@@H]3O[C@@H](C)C[C@@H](N(C)C)[C@@H]3OC(C)=O)[C@H](C)C[C@]3(CO3)C(=O)[C@H](C)[C@H](OC(C)=O)[C@H](C)[C@H](C)OC(=O)[C@@H]2C)O[C@H](C)[C@@H]1OC(C)=O	i	i
